In ChEMBL document CHEMBL1201862, “PubChem BioAssay data set” (2004) one finds GI50 data, which are given here for eleven substances.

In all, about 56,000 […] went through this assay and about 4,700 (8.4%) were called active. Rule as the data show it: active = GI50 up to about 1.1 µM and inactive = higher. Only a selection was taken, and actives are over-represented in it overall. Results with a measured potency or affinity are listed apart.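 Where inhibition never reached the appropriate level, the endpoint shown equals the highest concentration tested. Otherwise, values were interpolated linearly from a five-concentration, 48-hour dose response in 96-well plates. GI50 marks 50% less growth.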

This assay deals with NCI-H460. The experiment in a line: NCI tumour cell line growth inhibition, 48 h.
As for “[Bis(aminomethyl)tetramethylenesilane]tetrachloropaltinum(IV), CHEMBL2146189”, the GI50 came out at 314 nM.

The substance “[Bis(aminomethyl)dimethylsilane]tetrachloroplatinum(IV), CHEMBL2146190” displayed a GI50 of 577 nM.

Substance “cis-Bis[[(trimethylsilyl)methyl]amino]tetrachloroplatinum(IV), CHEMBL2146191” had a GI50 of 9770 nM.

In the case of “[Bis(aminomethyl)ethylmethylsilane]tetrachloroplatinum(IV), CHEMBL2146192”, the GI50 was 774 nM.

The substance “[Bis(aminomethyl)pentamethylenesilane]tetrachloropaltinum(IV), CHEMBL2146204” yielded a GI50 of 206 nM.

Regarding “[Bis(aminomethyl)tetramethylenesilane]dichloropaltinum(II), CHEMBL2146205”, the GI50 was found to be 2640 nM.

Substance “mu-(1,7-nanodiamine-N,N')bis-(cis-aminedichloroplatimum (II)), CHEMBL2146215” returned a GI50 of 1610 nM.

In turn, “[Bis(aminomethyl)diethylsilane]tetrachloroplatinum(IV), CHEMBL2146203” showed a GI50 of 438 nM.

“[Bis(aminomethyl)dimethylsilane]dichloroplatinum (II), CHEMBL2146201” yielded a GI50 of 3370 nM.

On to “[Bis(aminomethyl)pentamethylenesilane]dichloropaltinum(II), CHEMBL2146202”, for which the GI50 is 312 nM.

Substance CISPLATIN, CHEMBL11359 displayed a GI50 of 579 nM.
